# In the supplement of paper PMC8728848:
# Shown is part of a subset that was picked to be rich in the strongest signals.
# B1: Eap (Staphylococcus aureus), A0A7L5PYT7 (protein)
# chain: MKFKSLITTTLALGVLASTGANFNNNEAAAAAKPLDKSSSSLHHGYSKVHVPYAITVNGTSQNILSSLTFNKNQNISYKDLEDRVKSVLKSDRGISDIDLRLSKQAKYTVYFKNGTKKVIDLKAGIYTADLINTSEIKAININVDTKKQVEDKKKDKANYQVPYTITVNGTSQNILSNLTFNKNQNISYKDLEDKVKSVLESNRGITDVDLRLSKQAKYTVNFKNGTKKVIDLKSGIYTANLINSSDIKSININVDTKKHIENKAKRNYQVPYSINLNGTSTNILSNLSFSNKPWTNYKNLTSQIKSVLKHDRGISEQDLKYAKKAYYTVYFKNGGKRILQLNSKNYTANLVHAKDVKRIEITVKTGTKAKADRYVPYTIAVNGTSTPILSDLKFTGDPRVGYKDISKKVKSVLKHDRGIGERELKYAKKATYTVHFKNGTKKVININSNISQLNLLYVQDIKKIDIDVKTGTKAKADSYVPYTIAVNGTSTPILSKLKISNKQLISYKYLNDKVKSVLKSERGISDLDLKFAKQAKYTVYFKNGKKQVVNLKSDIFTPNLFSAKDIKKIDIDVKQYTKSKKNK
# Experiments:
# Test in all cases: glycan array binding signal (z-score within array); higher = stronger binding
# Conditions in all cases: glycan notation: IUPAC condensed, linker removed
# [1] = molecular target: Fuc(a1-2)Gal(b1-3)GalNAc(b1-3)Gal(a1-4)Gal(b1-4)Glc
# In short: (§1)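 Arrays were curated from the Consortium for Functional Glycomics database, 3228 in total, and kept only where the protein sequence was available. Binding is expressed as a within-array Z-score. This score was averaged across arrays of the same protein sequence at different concentrations or buffers and across linkers, and negative values can be read as non-binding.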
# [2] = molecular target: Fuc(a1-2)Gal(b1-3)[Fuc(a1-4)]GlcNAc
# In short: as §1
# [3] = molecular target: Fuc(a1-2)[Gal(a1-3)]Gal(b1-3)GlcNAc(b1-2)Man(a1-3)[Fuc(a1-2)[Gal(a1-3)]Gal(b1-3)GlcNAc(b1-2)Man(a1-6)]Man(b1-4)GlcNAc(b1-4)GlcNAc
# In short: as §1
# [4] = molecular target: Fuc(a1-2)[GalNAc(a1-3)]Gal
# In short: as §1
# [5] = molecular target: Fuc(a1-2)[GalNAc(a1-3)]Gal(b1-4)GlcNAc(b1-3)Gal(b1-4)GlcNAc(b1-3)Gal(b1-4)GlcNAc
# In short: as §1
# [6] = molecular target: Fuc(a1-3)[Gal(b1-4)]GlcNAc(b1-4)Gal(b1-4)[Fuc(a1-3)]GlcNAc(b1-4)Gal(b1-4)[Fuc(a1-3)]GlcNAc
# In short: as §1
# [7] = molecular target: Fuc(a1-3)[Gal(b1-4)]GlcNAc6S
# In short: as §1
# [8] = molecular target: Fuc(a1-3)[Gal3S(b1-4)]GlcNAc6S
# In short: as §1
# [9] = molecular target: Fuc(a1-3)[Neu5Ac(a2-3)]Gal(b1-4)GlcNAc(b1-3)GalNAc
# In short: as §1
# [10] = molecular target: Gal(a1-3)Gal(b1-4)[Fuc(a1-3)]GlcNAc
# In short: as §1
# [11] = molecular target: Gal(a1-3)Gal(b1-4)[Fuc(a1-3)]GlcNAc(b1-2)Man(a1-3)[Gal(a1-3)Gal(b1-4)[Fuc(a1-3)]GlcNAc(b1-2)Man(a1-6)]Man(b1-4)GlcNAc(b1-4)GlcNAc
# In short: as §1
# [12] = molecular target: Gal(a1-4)Gal(b1-4)GlcNAc(b1-3)Gal(b1-4)Glc
# In short: as §1
# Gal(b1-3)GalNAc = molecular target: Gal(b1-3)GalNAc
# In short: as §1
# [13] = molecular target: Gal(b1-3)GalNAc(b1-4)Gal(b1-4)Glc
# In short: as §1
# [14] = molecular target: Gal(b1-4)GlcNAc(b1-2)Man(a1-6)Man(b1-4)GlcNAc(b1-4)GlcNAc
# In short: as §1
# [15] = molecular target: Gal(b1-4)GlcNAc(b1-3)Gal(b1-4)GlcNAc(b1-3)Gal(b1-4)GlcNAc
# In short: as §1
# Gal3S(b1-4)GlcNAc = molecular target: Gal3S(b1-4)GlcNAc
# In short: as §1
# Gal3S4S(b1-4)GlcNAc = molecular target: Gal3S4S(b1-4)GlcNAc
# In short: as §1
# GlcA(b1-6)Gal = molecular target: GlcA(b1-6)Gal
# In short: as §1
# [16] = molecular target: GlcNAc(a1-4)Gal(b1-4)GlcNAc(b1-3)Gal(b1-4)Glc
# In short: as §1
# [17] = molecular target: GlcNAc(a1-4)Gal(b1-4)GlcNAc(b1-3)Gal(b1-4)GlcNAc
# In short: as §1
# [18] = molecular target: GlcNAc(a1-4)Gal(b1-4)GlcNAc(b1-3)Gal(b1-4)[Fuc(a1-3)]GlcNAc(b1-3)Gal(b1-4)[Fuc(a1-3)]GlcNAc
# In short: as §1
# [19] = molecular target: GlcNAc(b1-4)GlcNAc(b1-4)GlcNAc(b1-4)GlcNAc(b1-4)GlcNAc(b1-4)GlcNAc
# In short: as §1
# [20] = molecular target: Man(a1-2)Man(a1-3)[Man(a1-6)]Man(a1-6)[Man(a1-2)Man(a1-3)]Man(b1-4)GlcNAc(b1-4)GlcNAc
# In short: as §1
# [21] = molecular target: Neu5Ac(a2-3)Gal(b1-4)[Fuc(a1-3)]GlcNAc
# In short: as §1
# [22] = molecular target: Neu5Ac(a2-3)Gal(b1-4)[Fuc(a1-3)]GlcNAc(b1-6)[Gal(b1-3)]GalNAc
# In short: as §1
# [23] = molecular target: Neu5Ac(a2-3)Gal(b1-4)[Fuc(a1-3)]GlcNAc(b1-6)[Neu5Ac(a2-3)Gal(b1-3)]GalNAc
# In short: as §1
# Neu5Ac(a2-3)GalNAc = molecular target: Neu5Ac(a2-3)GalNAc
# In short: as §1
# [24] = molecular target: Neu5Ac(a2-6)Gal(b1-4)GlcNAc6S
# In short: as §1
# [25] = molecular target: Neu5Ac(b2-6)Gal(b1-4)GlcNAc
# In short: as §1
# [26] = molecular target: Neu5Gc(a2-3)Gal(b1-3)GlcNAc
# In short: as §1
binder,measurement,setting,value
B1,glycan array binding signal (z-score),[1],0.012
same,glycan array binding signal (z-score),[2],-0.514
same,glycan array binding signal (z-score),[3],-0.498
same,glycan array binding signal (z-score),[4],-0.319
same,glycan array binding signal (z-score),[5],3.63
same,glycan array binding signal (z-score),[6],-0.587
same,glycan array binding signal (z-score),[7],1.35
same,glycan array binding signal (z-score),[8],4.89
same,glycan array binding signal (z-score),[9],3.33
same,glycan array binding signal (z-score),[10],-0.392
same,glycan array binding signal (z-score),[11],-0.414
same,glycan array binding signal (z-score),[12],-0.4
same,glycan array binding signal (z-score),Gal(b1-3)GalNAc,-0.063
same,glycan array binding signal (z-score),[13],-0.183
same,glycan array binding signal (z-score),[14],-0.437
same,glycan array binding signal (z-score),[15],-0.513
same,glycan array binding signal (z-score),Gal3S(b1-4)GlcNAc,-0.007
same,glycan array binding signal (z-score),Gal3S4S(b1-4)GlcNAc,1.97
same,glycan array binding signal (z-score),GlcA(b1-6)Gal,-0.24
same,glycan array binding signal (z-score),[16],4.14
same,glycan array binding signal (z-score),[17],4.58
same,glycan array binding signal (z-score),[18],8.99
same,glycan array binding signal (z-score),[19],-0.455
same,glycan array binding signal (z-score),[20],-0.331
same,glycan array binding signal (z-score),[21],-0.563
same,glycan array binding signal (z-score),[22],-0.08
same,glycan array binding signal (z-score),[23],-0.297
same,glycan array binding signal (z-score),Neu5Ac(a2-3)GalNAc,-0.425
same,glycan array binding signal (z-score),[24],-0.392
same,glycan array binding signal (z-score),[25],-0.365
same,glycan array binding signal (z-score),[26],-0.196
